Data taken from the supplement of paper PMC12669032.
A number with no mark means an inactive call.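 How the source made its calls: active = AUC reduced over 20% with Padj below 0.05 in at least 2 of 3 replicates; inactive = otherwise.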

Assays:
Assay in all cases: growth AUC relative to DMSO control (median of replicates) (fraction); higher = more growth (less inhibition), active = hit call of the paper
Settings in all cases: 20 µM; 24 h
Coprococcus comes = tested on: Coprococcus comes
Summary of the method: (§1)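 Gut bacteria were grown singly in mGAM at 37 °C without oxygen, from OD600 0.05, alongside 20 µM compound in 1% DMSO, and OD600 was read each hour for 24 h. Area under the growth curve was normalised to the median of solvent-only wells per plate, or to row and column medians on the industrial chemical plate. The minimum OD was set to 0 beforehand, and the reported value is the median of three biological replicates grown on separate days.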

Escherichia coli ED1a = tested on: Escherichia coli ED1a
Summary of the method: as §1

Escherichia coli IAI1 = tested on: Escherichia coli IAI1
Summary of the method: as §1

Eubacterium rectale = tested on: Eubacterium rectale
Summary of the method: as §1

[1] = tested on: Fusobacterium nucleatum subsp. animalis
Summary of the method: as §1

Lactobacillus gasseri = tested on: Lactobacillus gasseri
Summary of the method: as §1

Lactobacillus paracasei = tested on: Lactobacillus paracasei
Summary of the method: as §1

Odoribacter splanchnicus = tested on: Odoribacter splanchnicus
Summary of the method: as §1

[2] = tested on: Parabacteroides distasonis
Summary of the method: as §1

Parabacteroides merdae = tested on: Parabacteroides merdae
Summary of the method: as §1

Roseburia intestinalis = tested on: Roseburia intestinalis
Summary of the method: as §1

Streptococcus salivarius = tested on: Streptococcus salivarius
Summary of the method: as §1

Row | Structure (SMILES) | growth AUC (Coprococcus comes) | growth AUC (Escherichia coli ED1a) | growth AUC (Escherichia coli IAI1) | growth AUC (Eubacterium rectale) | growth AUC [1] | growth AUC (Lactobacillus gasseri) | growth AUC (Lactobacillus paracasei) | growth AUC (Odoribacter splanchnicus) | growth AUC [2] | growth AUC (Parabacteroides merdae) | growth AUC (Roseburia intestinalis) | growth AUC (Streptococcus salivarius)
1 | CCCCCCCCn1sccc1=O | 0.958 | 0.944 | 0.938 | 0.868 | 0.83 | 0.757 (active) | 1.01 | 0.597 | 0.129 (active) | 0.00935 (active) | 0.449 (active) | 0.815
2 | CC(C)N1C(=O)c2ccccc2NS1(=O)=O | 1.05 | 0.972 | 0.97 | 1.1 | 1.01 | 0.945 | 0.932 | 0.992 | 0.787 | 1.02 | 1 | 0.978
3 | CCOP(=S)(OCC)Oc1cc(Cl)c(SC)cc1Cl | 1.02 | 0.999 | 0.977 | 0.897 | 1.03 | 0.981 | 0.995 | 1.12 | 1.01 | 0.926 | 0.994 | 1.01
4 | COP(=O)(OC)O/C(=C/Br)c1ccc(Cl)cc1Cl | 1.01 | 0.981 | 1 | 1 | 1.07 | 0.885 | 1.01 | 1.03 | 0.883 | 0.963 | 1.02 | 1
5 | CNC(=O)Oc1ccc(N(C)C)c(C)c1 | 0.992 | 1 | 1.01 | 1.06 | 1.08 | 0.909 | 1 | 0.861 | 0.977 | 0.986 | 0.949 | 0.992
6 | [CH3][Hg][Cl] | 0.816 | 1.04 | 1.06 | 0.872 | 0.956 | 0.99 | 1.04 | 0.684 (active) | 0.918 | 0.892 | 1.05 | 0.848
7 | COP(=S)(OC)SCn1nnc2ccccc2c1=O | 0.997 | 0.957 | 0.968 | 1.07 | 0.916 | 0.929 | 0.968 | 0.902 | 0.787 | 0.944 | 1.09 | 0.969
8 | CS(=O)(=O)c1ccc(C(=O)C2C(=O)CCCC2=O)c([N+](=O)[O-])c1 | 0.966 | 1 | 0.985 | 0.882 | 0.97 | 1.04 | 1.02 | 0.736 | 0.998 | 0.948 | 0.976 | 1.03
9 | CC(C)(C)C(O)C(Oc1ccc(-c2ccccc2)cc1)n1cncn1 (mixture of isomers) | 1 | 1.01 | 1.05 | 0.964 | 1.07 | 0.949 | 0.958 | 0.952 | 0.918 | 0.976 | 1.02 | 1.01
10 | COC(=O)c1ccccc1S(=O)(=O)NC(=O)N(C)c1nc(C)nc(OC)n1 | 1.01 | 0.982 | 0.978 | 0.968 | 1 | 1.06 | 0.992 | 1.01 | 0.98 | 1 | 0.998 | 1.01
11 | CCOP(=S)(OCC)SCSC(C)(C)C | 0.996 | 1 | 1.01 | 1.22 | 0.902 | 0.909 | 1.03 | 1.06 | 0.955 | 1 | 0.951 | 0.996
